Screening data as filed in PubChem.
Sampled rows, rich in hits. Any-hit rate of the full collection: about 5%.
TSHR ag: TSH receptor (human) agonism; P16473; HEK293-CNG-TSHR cells (CNG channel as cAMP sensor), membrane potential dye, cAMP; Potency, µM (series often up to 57.1 µM), inactives show at the highest dose activation, usual class: activators; actives 0.48% (n = 73,000); AID 926; active = well fitted activation curve with a large enough effect in the main read-out, with a control signal flat, not every such curve was filed as active; inconclusive = small, poorly fitted or top-dose-only effect, or a change in a side signal; inactive = no such curve, though single readings can be large or run the other way; % of control where 0% means no effect;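 note: the control signal comes from parental cells without the receptor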
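HEK 293 cells stably expressing TSHR and a cAMP-gated CNG channel; parental CNG-only cells as counterscreen. Cells preloaded 60 min with membrane potential dye plus 100 uM RO 20-1724, then compound 30 min; fluorescence read at 590 nm.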
USP2a inhib: blocks human ubiquitin-specific protease USP2a; USP2a enzymatic assay, qHTS inhibition; Potency, µM (highest dose often 38.3 µM), inactives show at the top dose activity change, negative = inhibition, usual class: inhibitors; actives 0.1% (n = 60,000); AID 927; note: nearly all actives have a fitted effect of over 60% in size
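USP2 core (20nM final) preincubated 30 min RT with compound, then Ub-PLA2 20nM and NBD C6-HPC 20uM final added; buffer 20mM Tris-HCl pH 8.0, 2mM CaCl2. Fluorescence Ex 460/Em 535 read at 0 and 2.5 h; normalized to NEM.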
CRE-bla Fsk: CRE-bla signaling modulation under forskolin stimulation. CHO CRE-bla reporter (cAMP response element driving beta-lactamase), forskolin EC10, beta-lactamase ratio. Potency, µM (series often up to 38.2 µM), for inactives: at the highest dose activity change, negative = inhibition, usual class: activators. actives 2.5% (n = 71,000). AID 662; active = well fitted activation curve with a large enough effect in the signal ratio, with a control signal flat, not every such curve was filed as active; inconclusive = small, poorly fitted or top-dose-only effect, or effect the other way, or a change in a side signal; the % refers to the signal ratio; note: % of control where 0% means no effect
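CRE-bla CHO cells stimulated with EC10 NKH 477 (water-soluble forskolin) and compound titrations, 3 h at 37C; beta-lactamase read with CCF4 after 2 h at room temperature. Activity from 460/530 nm emission ratio, AC50 values for positive or negative modulation.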
Caspase-7 inhib: blocks human caspase-7 allosterically or competitively. recombinant caspase-7, Ac-DEVD-AFC fluorescence rate. Potency, µM (highest dose often 57.5 µM), for the others: at the top dose activity change, negative = inhibition, actives largely listed as inhibitors. actives 0.02% (n = 75,000); active = well fitted inhibition curve with a large enough effect in the main read-out, with a control signal flat, not every such curve was filed as active; inconclusive = small, poorly fitted or top-dose-only effect, or a change in a side signal; note: % of control where 0% means no effect
HEK293 cAMP cs: parental HEK293 cAMP activation (counter-screen). parental HEK293 CNG cAMP sensor, membrane potential fluorescence. Potency, µM (doses to about 57.1 µM), for inactives: at the highest dose activation, actives largely listed as activators. actives 2.5% (n = 73,000). AID 938; note: % of control where 0% means no effect; nearly all actives have a fitted effect of over 55% in size
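Counterscreen for endogenous-receptor signalling: CNG-channel HEK 293 cells report cAMP rise by membrane depolarization. After 60 min dye equilibration with 100 uM RO 20-1724, compounds incubated 30 min before bottom-read fluorescence at 590 nm.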
Caspase-1 inhib: caspase-1 (human) inhibition, allosteric or competitive; Potency, µM (series often up to 57.5 µM), without a hit: at the top dose activity change, negative = inhibition, actives largely listed as inhibitors; AID 900; actives 0.03% (n = 75,000); Caspase-1 enzyme, Ac-WEHD-AFC fluorogenic rate;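 note: plate controls were vehicle for no effect and no substrate for full effect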
Target sequence (P29466 120-297 limits assumed): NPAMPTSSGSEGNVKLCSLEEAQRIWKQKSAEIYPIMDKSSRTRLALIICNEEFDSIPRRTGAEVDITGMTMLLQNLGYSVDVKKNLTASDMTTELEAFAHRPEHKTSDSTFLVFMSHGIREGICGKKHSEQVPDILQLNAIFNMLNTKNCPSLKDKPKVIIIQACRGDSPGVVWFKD
Target sequence (P29466 317-404 limits assumed): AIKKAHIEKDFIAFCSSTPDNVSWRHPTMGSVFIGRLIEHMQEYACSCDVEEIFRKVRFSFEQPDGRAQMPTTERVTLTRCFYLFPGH
The depositor's hits bear a star; ? = inconclusive; . = no result given; [ ] = remark or other dose. Unless noted, calls come from the whole dose curve; as a rule, active = well fitted curve in the direction sought with a large enough effect; inconclusive = small, poorly fitted or top-dose-only effect, or another doubt; inactive = no such curve, though single readings can be large; an effect the other way counts as inactive or inconclusive. Potency is the fitted concentration of half-maximal effect.

SMILES	TSHR ag	USP2a inhib	CRE-bla Fsk	Caspase-7 inhib	HEK293 cAMP cs	Caspase-1 inhib
Nc1ncnc2c1ncn2[C@H]1O[C@@H](CO)[C@@H](O)[C@H]1N	-1%[11.4 µM]	.	-1%[7.6 µM]	1%[11.5 µM]	2%[11.4 µM]	1%[11.5 µM]
CC1(C)[C@@H]2CC[C@]1(CC(=O)O)[C@H](Cl)C2	6%[11.4 µM]	.	-4%[7.6 µM]	-1%[11.5 µM]	-10%[11.4 µM]	3%[11.5 µM]
OC[C@@H](O)CNc1ncnc2ccccc12	2%[11.4 µM]	.	10%[7.6 µM]	0%[11.5 µM]	19%[11.4 µM]	0%[11.5 µM]
COc1nc(-c2ccccc2)ccc1-c1noc(COc2ccccc2)n1	?	-2%	?	-5%	32µM*	?
Cc1c(C(=O)NCc2ccc3c(c2)OCO3)oc2ccccc12	?	-5%	?	-4%	25µM*	-3%
COc1cc2ccc([C@H](C)NCC#N)cc2cc1OC	3%[11.4 µM]	.	1%[7.6 µM]	1%[11.5 µM]	-1%[11.4 µM]	5%[11.5 µM]
Fc1cccc(Cl)c1CSc1nnc(COc2cccc3cccnc23)o1	?	12%	18%	-6%	25µM*	-5%
COc1ccccc1CNc1ncnc2ccc(-c3ccoc3)cc12	?	223%	-20%	-5%	20µM*	-4%
CC(C)c1ccc(O)c(O)c(=O)c1 (tested in a mixture with another compound)	-2%[11.4 µM]	.	?	-4%[11.5 µM]	-1%[11.4 µM]	1%[11.5 µM]
CS(=O)(=O)N(CC(=O)O)c1ccccc1	2%	.	.	-1%	2%	-1%
O=C(CSCc1cnn(-c2ccccc2)c1-n1cccc1)NCCN1CCOCC1	6%	17%	-4%	-1%	12%	1%
CCn1c(=O)c(C(=O)NCCCO)c(O)c2ccccc21	7%	1%	10µM*	-3%	8%	-1%
COc1ccc2nc(SCC(N)=O)[nH]c2c1	-5%	2%	?	0%	14%	-2%
CCCCCCOC(=O)C(C#N)c1nc2ccccc2nc1N1CCCCC1 (stereo unspecified)	3%	1%	?	-19%	15%	-19%
COC(=O)c1ccccc1NC(=O)CSc1nc2ccccc2c(=O)[nH]1	?	6%	7.9µM*	-2%	?	-2%
COc1ccc2[nH]cc(CCNc3ccnc(-c4ccccc4C(F)(F)F)n3)c2c1	-3%	95%	1%	-5%	-21%	-2%
CC1=C(C(=O)OCc2ccccc2)C(c2ccc(C3CCCCC3)cc2)NC(=O)N1CCCCCC(=O)O (stereo unspecified)	?	.	?	-19%	32µM*	-7%
O=C(/C=C\c1ccc(O)c(O)c1)OCCc1ccccc1	?	-5%	-13%	2%	?	7%
Cc1ccc(Cn2c(=O)c3ccccc3n3c(SCC(=O)N4CCCCC4C)nnc23)cc1 (stereo unspecified)	?	27%	?	0%	?	4%
O=c1cc(CF)[nH]c(=S)[nH]1	-2%[11.4 µM]	.	-9%[7.6 µM]	-1%[11.5 µM]	2%[11.4 µM]	-2%[11.5 µM]
Cc1ccc(NC(=O)CSc2nc3nc(C)cc(C)c3c(=O)[nH]2)cc1	.	8%	3.2µM*	-2%	30%	0%
O=C(Nc1cccc(Cl)c1N1CCCC1)c1ccc(Br)o1	?	-8%	25%	2%	25µM*	-1%
